Laboratory results: PubChem BioAssay (EPA / NIEHS)
Inconclusive results are not listed. Activity calls are given as the source filed them. The calls were made as follows: active = hit-call score of the fitted dose curve at least 0.9, where 1 is the maximum; inconclusive = response in the unintended direction; inactive = score below 0.9.

target: Glucocorticoid receptor (Homo sapiens) (UniProt P04150); assay: ATG_GR_TRANS: Attagene TRANS-FACTORIAL HepG2 Assay for human Glucocorticoid Receptor (GR) (AID 2282978); settings: HepG2 Attagene TRANS GR reporter, mRNA transcription;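 also: activators score as hits since higher reporter transcript over DMSO is fitted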
Description: ATG_TRANS is a cell-based, multiplexed-readout assay that uses HepG2, a human liver cell line, with measurements taken at 24 hours after chemical dosing in a 24-well plate.ATG_GR_TRANS is one of 30 assay component(s) measured or calculated from the ATG_TRANS assay. It is designed to make measurements of mRNA induction, a form of inducible reporter, as detected with fluorescence intensity signals by Reverse transcription polymerase chain reaction (RT-PCR) and Capillary electrophoresis technology.Data from the assay component ATG_GR_TRANS was analyzed into 1 assay endpoint. This assay endpoint, ATG_GR_TRANS, was analyzed in the positive analysis fitting direction relative to DMSO as the negative control and baseline of activity. Using a type of inducible reporter, measures of mRNA for gain-of-signal activity can be used to understand the reporter gene at the transcription factor-level as they relate to the gene NR3C1. Furthermore, this assay endpoint can be referred to as a primary readout, because this assay has produced multiple assay endpoints where this one serves a reporter gene function. To generalize the intended target to other relatable targets, this assay endpoint is annotated to the nuclear receptor intended target family, where the subfamily is steroidal.
Human liver HepG2 cells are transiently transfected with multiple reporter transcription units (MRTUs) in 6-well plates using FuGene 6 reagent (Roche; 3 ml FuGene/1 mg DNA). The MRTU constructs are regulated by a cis-regulating element (promoter). […] A major difference between the CIS and TRANS system is that in CIS activities of endogenous TFs are measured, whereas the TRANS assay evaluates changes in activities of exogenous, chimeric NR-Gal4 proteins. […] At the end of 24 hour incubation, total RNA was isolated using TriZol reagent (Invitrogen). The isolated RNA is then reverse-transcribed using oligo(dT) primer and Mo-MLV reverse transcriptase (Invitrogen) with DNAse I (Ambion) treatment for 30 min. The one-tenth of the produced cDNA was amplified by PCR using Taq DNA polymerase (Invitrogen) and two reporter sequence-specific primers. The PCR products were fluorescently labeled by primer extension with 6-arboxyfluorescein (6-FAM) 5'-labeled reporter sequence-specific primer (2 min at 95 C, 20 s at 68 C and 10 min at 72 C) and these products were digested with 5U of HpaI (New England Biolabs) for 2h at 37 C. The fragments were purified using Qiaquick PCR columns (Qiagen), analyzed on an ABI 3130xL genetic analyzer (Applied Biosystems) with peak positions identified by using a set of X-rhodamine (ROX)-labeled MapMarker1000 molecular weight standards (BioVentures). The raw capillary electrophoresis data was processed using Attagraph software (Attagene).

Sequence of Glucocorticoid receptor (Homo sapiens) (P04150 whole entry, looked up): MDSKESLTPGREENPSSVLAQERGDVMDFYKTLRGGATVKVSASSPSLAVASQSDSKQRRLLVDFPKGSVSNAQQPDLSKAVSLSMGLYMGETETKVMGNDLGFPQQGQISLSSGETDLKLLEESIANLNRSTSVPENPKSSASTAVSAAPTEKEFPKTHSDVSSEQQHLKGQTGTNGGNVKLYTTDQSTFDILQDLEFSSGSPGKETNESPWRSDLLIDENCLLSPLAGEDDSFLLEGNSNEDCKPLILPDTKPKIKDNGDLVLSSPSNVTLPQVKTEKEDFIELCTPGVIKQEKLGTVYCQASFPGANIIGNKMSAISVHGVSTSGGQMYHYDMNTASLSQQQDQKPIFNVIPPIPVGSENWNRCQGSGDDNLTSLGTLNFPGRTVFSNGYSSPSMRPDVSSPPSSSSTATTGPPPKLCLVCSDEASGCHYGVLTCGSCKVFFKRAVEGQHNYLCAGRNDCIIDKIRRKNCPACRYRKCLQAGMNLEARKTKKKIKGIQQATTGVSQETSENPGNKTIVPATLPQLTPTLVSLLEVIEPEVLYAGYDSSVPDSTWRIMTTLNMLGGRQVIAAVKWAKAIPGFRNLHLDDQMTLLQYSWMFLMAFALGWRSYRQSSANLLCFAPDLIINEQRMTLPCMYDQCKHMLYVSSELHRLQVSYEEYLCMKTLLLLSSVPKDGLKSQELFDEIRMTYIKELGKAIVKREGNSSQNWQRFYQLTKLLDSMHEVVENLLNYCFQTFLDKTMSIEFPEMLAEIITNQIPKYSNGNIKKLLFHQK

Compound | outcome | AC50
CC(C)CCCCCCCOP(=O)(Oc1ccccc1)Oc1ccccc1 | inactive | 
O=CNC(N1CCN(C(NC=O)C(Cl)(Cl)Cl)CC1)C(Cl)(Cl)Cl (stereo not given) | inactive | 
CC(C)c1ccc(O)cc1 | inactive | 
Nc1ccccc1C(=O)Oc1ccc2ccccc2c1 | inactive | 
CCC(=O)c1ccc(Cl)cc1 | inactive | 
CC(O)CN(CC(C)O)CC(C)O (stereo not given) | inactive | 
O=[N+]([O-])c1cc(C(F)(F)F)c(Cl)c([N+](=O)[O-])c1Cl |  | 33.4 µM (active)
Oc1cc(Cl)ccc1Cl | inactive | 
ClC1=C(Cl)[C@]2(Cl)[C@@H]3[C@@H](Cl)[C@H](Cl)C[C@@H]3[C@@]1(Cl)C2(Cl)Cl | inactive | 
C=CCO | inactive | 
c1ccc(P(c2ccccc2)c2ccccc2)cc1 | inactive | 
CN(C)N | inactive | 
CC(C)(C)C(O)C(Oc1ccc(-c2ccccc2)cc1)n1cncn1 (stereo not given) | inactive | 
O=P1(NCCCl)OCCCN1CCCl (stereo not given) | inactive | 
CN(C)CCC#N | inactive | 
COc1ncc(F)c2nc(S(=O)(=O)Nc3c(F)cccc3F)nn12 | inactive | 
CC(C)(c1cc(Cl)c(O)c(Cl)c1)c1cc(Cl)c(O)c(Cl)c1 | inactive | 
O=C(CCN1CC1)OCC(CO)(COC(=O)CCN1CC1)COC(=O)CCN1CC1 | inactive | 
CC1CCC(=O)O1 (stereo not given) | inactive | 
Clc1ccc(-c2ccccc2)cc1 | inactive | 

Compound | outcome | AC50
CCCCCCC1CCOC1=O (stereo not given) | inactive | 
Cc1ccccc1CCl | inactive | 
N#CCCCl | inactive | 
Cl/C=C\CCl | inactive | 
CCCCOP(=O)(O)OCCCC | inactive | 
CC1CCCC1.[C-]#[O+].[C-]#[O+].[C-]#[O+].[Mn] | inactive | 
C=CC(=O)OCC(CC)CCCC (stereo not given) | inactive | 
c1cc(OCC2CO2)ccc1Cc1ccc(OCC2CO2)cc1 (stereo not given) | inactive | 
COc1ccc(CO)cc1 | inactive | 
C=CCN(CC=C)C(=O)C(Cl)Cl | inactive | 
O=[N+]([O-])c1ccc(Cl)cc1 | inactive | 
Nc1c(Cl)c(Cl)c(Cl)c(Cl)c1Cl | inactive | 
O=P(O)(Oc1ccccc1)Oc1ccccc1 | inactive | 
O=[N+]([O-])c1cc([N+](=O)[O-])c2ccccc2c1 | inactive | 
N#CCCCCC#N | inactive | 
CCOC(=O)NC(=S)Nc1ccccc1NC(=S)NC(=O)OCC | inactive | 
O=C(CCl)c1ccccc1 | inactive | 
CC(C)COP(=O)(OCC(C)C)OCC(C)C | inactive | 
C=C(Cl)CCl | inactive | 
CC1(C)[C@H](C(=O)O[C@H](C#N)c2cccc(Oc3ccccc3)c2)[C@@H]1C=C(Br)Br | inactive | 
